About 83,000 compounds went through this panel and 20% of them were active in at least one assay; those are over-represented in the sample as a whole.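 Cell lines were cultured in 96-well plates, exposed to a single compound concentration, and assessed for percent growth 48 hours later.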 Calls of active or inactive are those of the source. Rule for the calls: active = growth percent below 10; inactive = the rest.
Assays:
Test in all cases: NCI-60 one-dose screen, 48 h (100 = growth as untreated, 0 = no growth, -100 = all killed)
Conditions in all cases: 10 µM unless noted
SR leukemia = tested on: SR leukemia
RPMI-8226 leukemia = tested on: RPMI-8226 leukemia
OVCAR-8 ovarian = tested on: OVCAR-8 ovarian
OVCAR-4 ovarian = tested on: OVCAR-4 ovarian
SK-OV-3 ovarian = tested on: SK-OV-3 ovarian
IGROV1 ovarian = tested on: IGROV1 ovarian
HS 578T breast = tested on: HS 578T breast
NCI/ADR-RES ovarian = tested on: NCI/ADR-RES ovarian
OVCAR-3 ovarian = tested on: OVCAR-3 ovarian
OVCAR-5 ovarian = tested on: OVCAR-5 ovarian

Measured: growth

Brc1ccc2[nH]cc(-c3nn4cc(-c5nccs5)nc4s3)c2c1
active: RPMI-8226 leukemia 4.55% | OVCAR-4 ovarian -4% | HS 578T breast -0.729%
inactive: SR leukemia 45.2% | OVCAR-8 ovarian 10.5% | SK-OV-3 ovarian 61.5% | IGROV1 ovarian 32% | NCI/ADR-RES ovarian 15.8%

CCCC/C(=C\c1ccc(O)c(O)c1)C(=O)NC(Cc1ccccc1)C(=O)C(=O)NCCc1ccc(OC)cc1 (centres undefined)
inactive: SR leukemia 105% | RPMI-8226 leukemia 89.7% | OVCAR-8 ovarian 97.2% | OVCAR-4 ovarian 92.7% | SK-OV-3 ovarian 105% | IGROV1 ovarian 96.8% | OVCAR-3 ovarian 93.7% | HS 578T breast 91.8% | NCI/ADR-RES ovarian 101%

O=C1[C@H]2Cc3c([nH]c4ccccc34)[C@H](c3ccc(Br)cc3)N2C(=O)CN1C1CCN(CC2CCCCC2)CC1
inactive: RPMI-8226 leukemia 43.2% | OVCAR-8 ovarian 85.4% | OVCAR-4 ovarian 82.7% | SK-OV-3 ovarian 87.9% | IGROV1 ovarian 82.2% | HS 578T breast 78% | NCI/ADR-RES ovarian 75.2%
active: SR leukemia -12.7%

O=C(CSc1nnc(-c2cccs2)n1-c1ccccc1)Nc1ccccc1
inactive: SR leukemia 61.3% | RPMI-8226 leukemia 99.7% | OVCAR-8 ovarian 53.5% | SK-OV-3 ovarian 80.1% | IGROV1 ovarian 89.9% | OVCAR-3 ovarian 84.2% | HS 578T breast 33.2% | NCI/ADR-RES ovarian 61.9%

CN1CCN(Cc2ccc(NC(=O)c3cncc(C#Cc4cnc5ccc(N6CCOCC6)nn45)c3)cc2C(F)(F)F)CC1
active: SR leukemia -28.4% | RPMI-8226 leukemia -23.9% | OVCAR-8 ovarian -37.6% | OVCAR-4 ovarian -19.7% | SK-OV-3 ovarian -31.9% | IGROV1 ovarian -32.8% | HS 578T breast -27.8% | NCI/ADR-RES ovarian -15.8%

C=C(C=O)[C@@H]1CC[C@]2(C(=O)O)CC[C@]3(C)C(CC[C@@H]4[C@@](C)(CCC#N)[C@H](C(=C)C=O)CC[C@]43C)[C@@H]12 (some centres undefined)
active: SR leukemia 0.41% | RPMI-8226 leukemia -8.52% | OVCAR-8 ovarian -9.95% | NCI/ADR-RES ovarian 5.79%
inactive: OVCAR-4 ovarian 18.7% | SK-OV-3 ovarian 126% | IGROV1 ovarian 14.6% | HS 578T breast 47.1%

COc1ccc(NC2=C(Br)C(=O)C(C)=C(C)C2=O)cc1OC
inactive: SR leukemia 71.2% | RPMI-8226 leukemia 70.8% | OVCAR-8 ovarian 96% | OVCAR-4 ovarian 14.1% | SK-OV-3 ovarian 83.8% | IGROV1 ovarian 86% | OVCAR-3 ovarian 107% | HS 578T breast 97.6% | NCI/ADR-RES ovarian 97.3%

COc1ccc(-c2cnc(NC(=O)CCCCCCNC(=O)C(O)(O)C(F)(F)F)s2)cc1
inactive: SR leukemia 13.2% | RPMI-8226 leukemia 14%
active: OVCAR-8 ovarian -3.57% | OVCAR-4 ovarian -9.83% | SK-OV-3 ovarian -19.3% | IGROV1 ovarian -18.7% | OVCAR-3 ovarian -50.6% | HS 578T breast 9.86% | NCI/ADR-RES ovarian -2.38%

NS(=O)(=O)c1ccc(Nc2nc(Nc3ccccc3)nc(N3N=C(c4ccc(Cl)cc4)CC3c3ccc(Cl)cc3)n2)cc1 (centres undefined)
inactive: RPMI-8226 leukemia 37.1% | OVCAR-8 ovarian 68.4% | OVCAR-4 ovarian 49.5% | SK-OV-3 ovarian 64.9% | IGROV1 ovarian 34.3% | HS 578T breast 78.8% | NCI/ADR-RES ovarian 62.4%
active: SR leukemia 5.52%

O=C(CCCCCCN1CC(=O)N2[C@@H](c3ccc(Cl)s3)c3[nH]c4ccccc4c3C[C@H]2C1=O)NO
inactive: SR leukemia 14.7% | RPMI-8226 leukemia 17% | OVCAR-8 ovarian 38.5% | OVCAR-4 ovarian 64.6% | SK-OV-3 ovarian 78.7% | HS 578T breast 65.5% | NCI/ADR-RES ovarian 98.5%
active: IGROV1 ovarian -20.6%

NNc1nnc2nc(Nc3ccccc3)nc(Nc3ccc(S(N)(=O)=O)cc3)n12
inactive: SR leukemia 93.3% | RPMI-8226 leukemia 99.4% | OVCAR-8 ovarian 107% | OVCAR-4 ovarian 112% | SK-OV-3 ovarian 113% | IGROV1 ovarian 98.3% | OVCAR-3 ovarian 110% | HS 578T breast 99.6% | NCI/ADR-RES ovarian 99.6%

C#CCOc1cccc(/C(N)=N/C(N)=N/c2nc3ccccc3s2)c1
inactive: SR leukemia 34.5% | RPMI-8226 leukemia 83.2% | OVCAR-8 ovarian 67.9% | OVCAR-4 ovarian 102% | SK-OV-3 ovarian 133% | IGROV1 ovarian 65.7% | OVCAR-3 ovarian 104% | HS 578T breast 108% | NCI/ADR-RES ovarian 59.1%

C[C@H]1OCC2(CCN(c3cnc(C(=O)Nc4cc(F)cc5cccnc45)cn3)CC2)[C@H]1N
inactive: RPMI-8226 leukemia 42.1% | OVCAR-8 ovarian 77.6% | OVCAR-4 ovarian 10.5% | SK-OV-3 ovarian 98.8% | IGROV1 ovarian 20.1% | OVCAR-3 ovarian 19.5% | HS 578T breast 60.8% | NCI/ADR-RES ovarian 72.2%
active: SR leukemia -0.453%

CC(C)(C)c1cc(NC(=O)Nc2ccc(-c3cn4c5c(sc4n3)CCc3c[nH]cc3-5)cc2)no1
active: SR leukemia 2.1% | RPMI-8226 leukemia -18.6% | HS 578T breast -10.4%
inactive: OVCAR-8 ovarian 32.7% | OVCAR-5 ovarian 47.7% | SK-OV-3 ovarian 33.7% | IGROV1 ovarian 38% | NCI/ADR-RES ovarian 29%

O=[N+]([O-])c1ccc(NC(=S)NNC(=S)Nc2ccc(Br)cc2)cc1
inactive: SR leukemia 79.4% | RPMI-8226 leukemia 79.4% | OVCAR-8 ovarian 98.6% | OVCAR-4 ovarian 98.2% | SK-OV-3 ovarian 100% | IGROV1 ovarian 71.7% | HS 578T breast 107% | NCI/ADR-RES ovarian 84.5%

CN1CCN(Cc2ccc(NC(=O)c3cncc(C#Cc4cnc5ccc(OC6CCOCC6)nn45)c3)cc2C(F)(F)F)CC1
active: SR leukemia -16.2% | RPMI-8226 leukemia -20.9% | OVCAR-8 ovarian -58.8% | OVCAR-4 ovarian -53.7% | SK-OV-3 ovarian -73.7% | IGROV1 ovarian -43.3% | HS 578T breast -38.1% | NCI/ADR-RES ovarian -37.7%

O=C1c2ccccc2C23C(=C(c4cncnc4)c4ccccc42)CCCN13 (centres undefined)
inactive: SR leukemia 96.1% | RPMI-8226 leukemia 103% | OVCAR-8 ovarian 104% | OVCAR-4 ovarian 93.3% | SK-OV-3 ovarian 118% | IGROV1 ovarian 107% | HS 578T breast 95% | NCI/ADR-RES ovarian 103%

COc1ccc2[nH]cc(-c3nc(N)nnc3-c3cn(C)c4ccc(Br)cc34)c2c1
active: SR leukemia 9.35% | RPMI-8226 leukemia 6.31% | OVCAR-3 ovarian -8.84%
inactive: OVCAR-8 ovarian 42.8% | OVCAR-4 ovarian 63.6% | SK-OV-3 ovarian 44% | IGROV1 ovarian 38.9% | HS 578T breast 16.9% | NCI/ADR-RES ovarian 64.3%

CN1CCN(Cc2ccc(NC(=O)c3cncc(C#Cc4cnc5ccc(OCC(F)F)nn45)c3)cc2C(F)(F)F)CC1
active: SR leukemia -24.3% | RPMI-8226 leukemia -21.7% | OVCAR-8 ovarian -74.6% | OVCAR-4 ovarian -62.6% | SK-OV-3 ovarian -24.2% | IGROV1 ovarian -53.8% | HS 578T breast -34.1% | NCI/ADR-RES ovarian -28.1%

Cc1ncn(-c2ccc(/C=N/Nc3ccnc4cc(Cl)ccc34)cc2)c1C
active: SR leukemia -21.3% | RPMI-8226 leukemia -27.2% | OVCAR-8 ovarian -57.5% | OVCAR-4 ovarian -68.3% | HS 578T breast -16.1% | NCI/ADR-RES ovarian 8.02%
inactive: SK-OV-3 ovarian 102% | IGROV1 ovarian 61.7%

CC1(C)CC[C@]2(C(=O)O)CC[C@]3(C)C(=CC[C@@H]4[C@@]5(C)CC[C@H](NOCCCN)C(C)(C)[C@@H]5CC[C@]43C)[C@@H]2C1
active: SR leukemia -8%
inactive: RPMI-8226 leukemia 34.7% | OVCAR-8 ovarian 95.2% | OVCAR-4 ovarian 95.2% | SK-OV-3 ovarian 95.8% | IGROV1 ovarian 99.3% | OVCAR-3 ovarian 95.6% | HS 578T breast 87.1% | NCI/ADR-RES ovarian 99.4%

COc1cc(-c2nc(-c3ccccc3)[nH]c2-c2ccnc(NCCCNS(=O)(=O)c3ccc(C)cc3)n2)ccc1F
inactive: SR leukemia 89.4% | RPMI-8226 leukemia 54% | OVCAR-8 ovarian 83.8% | SK-OV-3 ovarian 148% | IGROV1 ovarian 95.2% | OVCAR-3 ovarian 119% | HS 578T breast 107% | NCI/ADR-RES ovarian 89.8%

N#C/C(=C\c1ccc(-c2ccc(Cl)c(Cl)c2)o1)C(=O)Nc1ncc(Cc2ccc(Cl)cc2)s1
active: OVCAR-4 ovarian -15.1% | HS 578T breast -7.83%
inactive: SR leukemia 16% | RPMI-8226 leukemia 67.4% | OVCAR-8 ovarian 19.9% | SK-OV-3 ovarian 81.2% | IGROV1 ovarian 26.2% | NCI/ADR-RES ovarian 32.7%

Cc1ccc2c(n1)C(=O)C(Cl)=C(Nc1cccc(C(F)(F)F)c1)C2=O
active: SR leukemia 9.01% | RPMI-8226 leukemia -17.6% | OVCAR-4 ovarian -97.8% | IGROV1 ovarian -57.4% | OVCAR-3 ovarian -86.3%
inactive: OVCAR-8 ovarian 76% | SK-OV-3 ovarian 89.8% | HS 578T breast 116% | NCI/ADR-RES ovarian 93.3%

CCNC(=O)Oc1ccc(/C(=C(/C)c2ccc(Cl)cc2)c2ccc(OCCN3CCCCCC3)cc2)cc1
active: SR leukemia -5.81% | RPMI-8226 leukemia -14.9% | HS 578T breast -3.08%
inactive: OVCAR-8 ovarian 51.5% | OVCAR-4 ovarian 43.4% | SK-OV-3 ovarian 63.2% | IGROV1 ovarian 49.5% | NCI/ADR-RES ovarian 38.1%

COc1cc(OC)cc(-c2cc(-c3c[nH]c4ccccc34)nc(-c3c[nH]c4ccccc34)c2C#N)c1
inactive: SR leukemia 81.3% | RPMI-8226 leukemia 99% | OVCAR-8 ovarian 102% | OVCAR-5 ovarian 109% | SK-OV-3 ovarian 99.9% | IGROV1 ovarian 93.7% | HS 578T breast 102% | NCI/ADR-RES ovarian 97.1%

CC(=C(c1ccc(OCCN(C)C)cc1)c1ccc(OCCN(C)C)cc1)c1ccc(Cl)cc1
active: SR leukemia -36.1% | RPMI-8226 leukemia -42.7% | OVCAR-5 ovarian -69% | OVCAR-4 ovarian -17.4% | IGROV1 ovarian -76.8% | OVCAR-3 ovarian -55.5% | HS 578T breast -32.5% | NCI/ADR-RES ovarian -49.8%
inactive: SK-OV-3 ovarian 77.5%

C=C(C)[C@@H]1CC[C@]2(C(=O)O)CC[C@]3(C)[C@H](CC[C@@H]4[C@@]5(C)C/C(=C/c6ccccn6)C(=O)C(C)(C)[C@@H]5CC[C@]43C)[C@@H]12
inactive: SR leukemia 29.1% | RPMI-8226 leukemia 13% | OVCAR-5 ovarian 82.4% | OVCAR-4 ovarian 36.2% | SK-OV-3 ovarian 70.4% | IGROV1 ovarian 51.6% | OVCAR-3 ovarian 40.8% | HS 578T breast 63.6% | NCI/ADR-RES ovarian 37.4%

O=C(Nc1ccc(N=Cc2c(O)[nH]c3ccccc23)cc1)Nc1ccc(S(=O)(=O)Nc2ncccn2)cc1
inactive: SR leukemia 96.4% | RPMI-8226 leukemia 107% | OVCAR-5 ovarian 130% | OVCAR-4 ovarian 101% | SK-OV-3 ovarian 114% | IGROV1 ovarian 112% | OVCAR-3 ovarian 117% | HS 578T breast 103% | NCI/ADR-RES ovarian 106%

— PubChem BioAssay (NCI)
